Results: PubChem BioAssay (NCATS)
Records with an inconclusive call do not appear. Active and inactive are the calls of the source. The call rests on the fitted dose curve; in most records, active means well fitted curve in the direction sought with a large enough effect; inconclusive means small, poorly fitted or top-dose-only effect, or another doubt; inactive means no such curve, though single readings can be large; an effect the other way counts as inactive or inconclusive.

Key:
[1] = target: Phospholipid hydroperoxide glutathione peroxidase GPX4 (Homo sapiens) (UniProt P36969); assay: Primary qHTS Assay for Inhibitors of Recombinant Selenoprotein Glutathione Peroxidase 4 (GPX4) (AID 1845192); further: nearly all actives have a fitted effect of over 65% in size; on activity change, negative = inhibition: series mostly up to about 50 µM; on the % scale 0 is the no-effect control and ±100 the full control effect
Phospholipid hydroperoxide glutathione peroxidase GPX4 (Homo sapiens), sequence (P36969 whole entry, looked up): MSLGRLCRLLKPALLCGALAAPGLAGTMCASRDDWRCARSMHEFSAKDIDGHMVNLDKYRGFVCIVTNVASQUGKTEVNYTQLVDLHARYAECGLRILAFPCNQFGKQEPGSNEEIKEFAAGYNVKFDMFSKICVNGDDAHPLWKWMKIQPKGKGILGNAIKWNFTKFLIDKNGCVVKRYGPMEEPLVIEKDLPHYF
Outline: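 GR-coupled readout: 100 nM GR, 1 mM GSH, 0.5 mM NADPH; NADPH fluorescence (ex 340/em 450 nm) read at t=0 and after 15 min RT. GPX4 200 nM, preincubated 30 min with compound; substrate 0.5 mM CHP.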

[2] = target: Luciferin 4-monooxygenase (Photinus pyralis) (UniProt P08659); assay: Primary firefly luciferase (FLuc) qHTS assay for identification of artifact compounds. (AID 1845220); further: nearly all actives have a fitted effect of over 60% in size;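 on activity change, negative = inhibition: series mostly up to about 54 µM; plate controls were DMSO vehicle for no effect and no enzyme for full effect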
Outline: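 In this counter-screen for luciferase artifacts, test compounds met substrate (10 uM each luciferin and ATP) before 10 nM enzyme started the reaction. Light output was measured 5 min later.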

[3] = Primary fluorescence-based thiol-reactive (MSTI) qHTS assay for identification of artifact compounds. (AID 1845221); further: nearly all actives have a fitted effect of over 65% in size; further: potency means the concentration at half of the fitted maximal effect;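 on activity change, negative = thiol reactive: series mostly up to about 54 µM; thiol-reactive compounds lower the probe fluorescence signal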
Outline: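 Probe: MSTI 4 uM, PBS pH 7.4, 2% DMSO. Incubation 1 h, RT, light-protected. Readout fluorescence 525/598 nm.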

[4] = tested on: Nanoluciferase (engineered Oplophorus gracilirostris luciferase); assay: Primary Nanoluciferase (NLuc) qHTS assay for identification of artifact compounds. (AID 1845222);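 further: NLuc secreted into diluted conditioned medium of S16 cells; series mostly up to about 54 µM; 0% = DMSO and -100% = no enzyme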
Outline: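 Using secreted nanoluciferase in S16 culture medium (0.22 um filtered, 1:55 dilution), compounds were preincubated 15 min at RT. Signal was generated with Nano-Glo reagent (1:100) over 5 min.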

[5] = Primary redox qHTS assay for identification of artifact compounds. (AID 1845223);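 further: 0% = DMSO and 100% = reference compound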
Outline: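 Amplex Red (25 uM) and HRP (250 mU/mL) in HBSS, with compounds for 15 min, then 250 uM DTT for 30 min, room temperature, dark. Fluorescence 525/598 nm read; normalized to DMSO and 10 uM DA3003; Hill fit.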

CC(C)=CC/C=C(\C)[C@H]1CC[C@]2(C)[C@@H]1[C@H](O)C[C@@H]1[C@@]3(C)CC[C@H](O)C(C)(C)[C@@H]3[C@@H](O[C@@H]3O[C@H](CO)[C@@H](O)[C@H](O)[C@H]3O)C[C@]12C
inactive: Potency [1] | Potency [2] | Potency [3] | Potency [4]

C=C(C(=O)O)C1CCC2(C)CCC(O)C(=C)C2C1 (stereo not given)
active: Potency [3] 13.4 µM
inactive: Potency [1] | Potency [2] | Potency [4]

CC1=CCC2C(C)(C)CCC[C@]2(C)[C@@]12CC[C@](C)(CC(=O)O)O2 (stereo not given in full)
inactive: Potency [1] | Potency [2] | Potency [3] | Potency [4] | Potency [5]

CC(C)C(N)C(=O)OCCOCn1cnc2c(=O)[nH]c(N)nc21 (stereo not given)
inactive: Potency [1] | Potency [2] | Potency [3] | Potency [4] | Potency [5]

CC1(C)CC2C(O)c3cocc3CC(C)(O)C2C1 (stereo not given)
inactive: Potency [1] | Potency [2] | Potency [3] | Potency [4] | Potency [5]

C=C1CCC2C(C)(C(=O)O)CCCC2(C)C1CCC(C)CC(=O)O (stereo not given)
inactive: Potency [1] | Potency [2] | Potency [3] | Potency [4]

C[C@@H]1O[C@@H](O[C@H]2[C@H](O[C@H]3CC[C@@]4(C)C(CC[C@]5(C)C4CC=C4[C@@H]6CC(C)(C)CC[C@]6(C(=O)O[C@@H]6OC[C@H](O)[C@H](O)[C@H]6O[C@@H]6O[C@@H](C)[C@H](O[C@@H]7O[C@H](CO)[C@@H](O)[C@H](O)[C@H]7O)[C@H](O)[C@H]6O)[C@H](O)C[C@]45C)C3(C)C)O[C@H](CO)[C@@H](O[C@@H]3OC[C@@H](O)[C@H](O)[C@H]3O)[C@@H]2O)[C@H](O)[C@H](O)[C@H]1O (stereo not given in full)
inactive: outcome [1] inactive [at 9.73 µM] | activity change, negative = inhibition [2] -1.49% [at 11.6 µM] | activity change, negative = thiol reactive [3] 113% [at 11.5 µM] | activity, negative = inhibition [4] 3.16% [at 11.6 µM]

COc1c2c(c(CO)c3c1C(=O)OC3)OC1(C)CCC3(O)C(C)(C)OC(=O)CCC3(C)C1C2 (stereo not given)
inactive: Potency [1] | Potency [2] | Potency [3] | Potency [4] | Potency [5]

CCN(CC)Cc1ccc(C(=O)N(CCc2ccccc2OC)[C@@H]2CCNC2)cc1
inactive: Potency [1] | Potency [2] | Potency [3] | Potency [4] | Potency [5]

COC(=O)[C@@]1(c2ccc(C)cc2)C[C@H]1CN1CCC(O)(c2ccccc2)CC1
inactive: Potency [1] | Potency [2] | Potency [3] | Potency [4] | Potency [5]

C=C(CCC1=C(C)[C@H]2[C@H](CC3[C@@H]4CC=C5C[C@@H](O)C[C@@H](O)[C@]5(C)C4[C@H](O)C[C@@]32C)O1)CO[C@@H]1O[C@H](CO)[C@@H](O)[C@H](O)[C@H]1O (stereo not given in full)
inactive: Potency [1] | Potency [2] | Potency [3] | Potency [4] | Potency [5]

CC(C)C(=O)OC[C@H]1O[C@H](O[C@H]2O[C@H](CO)[C@@H](O)[C@H](O)[C@H]2O)[C@H](O)[C@@H](O)[C@@H]1O
inactive: Potency [1] | Potency [2] | Potency [3] | Potency [4] | Potency [5]

COC(=O)C1=CO[C@@H](O[C@@H]2O[C@H](CO[C@@H]3O[C@H](COC(=O)/C=C/c4cc(OC)c(O)c(OC)c4)[C@@H](O)[C@H](O)[C@H]3O)[C@@H](O)[C@H](O)[C@H]2O)[C@@H]2C(CO)=CC[C@H]12
inactive: Potency [1] | Potency [2] | Potency [4] | Potency [5]
active: Potency [3] 7.93 µM

C/C=C1\[C@H](O[C@@H]2O[C@H](CO)[C@@H](O)[C@H](O)[C@H]2O)OC=C(C(=O)OC)[C@H]1CC(=O)O
inactive: Potency [1] | Potency [2] | Potency [3] | Potency [4] | Potency [5]

CCC(C)C(=O)O[C@H]1CCC=C2C=C[C@H](C)[C@H](CC[C@@H](O)C[C@@H](O)CC(=O)O)[C@H]21 (stereo not given in full)
inactive: Potency [1] | Potency [2] | Potency [3] | Potency [4]

NCc1ccc(Nc2ncc(F)c(Nc3ccccc3)n2)cc1
inactive: Potency [1] | Potency [2] | Potency [3] | Potency [4] | Potency [5]

CN(C)C/C=C/C(=O)Nc1cccc(C(=O)Nc2ccc(Nc3nccc(-c4cccnc4)n3)cc2)c1
inactive: Potency [1] | Potency [2] | Potency [3] | Potency [4] | Potency [5]

C=C1CCC2C(C)(C)C(O)CCC2(C)C1CCC(C)CCO (stereo not given)
active: Potency [3] 16.5 µM
inactive: Potency [1] | Potency [2] | Potency [4]

CN[C@@H]1[C@H](O[C@H]2[C@H](O[C@@H]3[C@@H](O)[C@H](O)[C@@H](N=C(N)N)[C@H](O)[C@H]3N=C(N)N)O[C@@H](C)[C@]2(O)C=O)O[C@@H](CO)[C@H](O)[C@H]1O
inactive: Potency [1] | Potency [2] | Potency [3] | Potency [4]

Cc1nc(Nc2n[nH]c3c2CN(C(=O)NC(CN(C)C)c2ccccc2)C3(C)C)c2sccc2n1 (stereo not given)
inactive: Potency [1] | Potency [2] | Potency [3] | Potency [4]

CC(=O)N1CCN(C(=O)Cc2ccc(Nc3ncc(F)c(Nc4ccc(C(=O)Nc5ccccc5Cl)cc4)n3)cc2)CC1
inactive: Potency [1] | Potency [2] | Potency [3] | Potency [4]

CNC(=O)c1ccccc1Nc1cc(Nc2ccc(N3CCOCC3)cc2OC)ncc1C(F)(F)F
inactive: Potency [1] | Potency [2] | Potency [4]
active: Potency [3] 1.5 µM

C[C@H]1CC(=O)Nc2cccc(-c3cnn(C(C)(C)C)c3)c2N1
inactive: Potency [1] | Potency [2] | Potency [3] | Potency [4] | Potency [5]
